# Results from PubChem BioAssay (Tox21).
# Inconclusive results are not listed. A call without a number means that no potency is given here. The source made the active and inactive calls. Unless noted, calls follow the shape of the dose curve; as a rule, active = well fitted curve in the direction sought with a large enough effect in the repeat runs; inconclusive = weak or mixed curves; inactive = no such curve, though single readings can be large; an effect the other way counts as inactive or inconclusive.
# Key:
# [1] = qHTS assay to identify small molecule antagonists of the estrogen receptor alpha (ER-alpha) signaling pathway using the BG1 cell line in the presence of 0.1 nM 17-beta-estradiol - cell viability counter screen (AID 1259241); also: nearly all actives have a fitted effect of over 40% in size
# Outline: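 Cells were plated and left 24 hr, compounds in DMSO were pinned in, 17beta-estradiol was added to 0.1 nM final, and after 22 hr CellTiter-Fluor reagent was added for 30 min before fluorescence was read.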
# [2] = qHTS assay to identify small molecule antagonists of the androgen receptor (AR) signaling pathway using the MDA cell line in the presence of 0.5 nM R1881 - cell viability counter screen (AID 1259242); also: nearly all actives have a fitted effect of over 45% in size
# Outline: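 Fluorescence from CellTiter-Fluor, which reports protease activity of live cells, was read 30 min after reagent addition to MDA-kb2 cells that had been incubated 16 hr with compound and 0.5 nM R1881.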
# [3] = biological target: Estrogen receptor (Homo sapiens) (UniProt P03372); assay: qHTS assay to identify small molecule antagonists of the estrogen receptor alpha (ER-alpha) signaling pathway using the BG1 cell line in the presence of 0.1 nM 17-beta-estradiol (AID 1259244); also: nearly all actives have a fitted effect of over 50% in size
# Chain of Estrogen receptor (Homo sapiens) (P03372 whole entry, looked up): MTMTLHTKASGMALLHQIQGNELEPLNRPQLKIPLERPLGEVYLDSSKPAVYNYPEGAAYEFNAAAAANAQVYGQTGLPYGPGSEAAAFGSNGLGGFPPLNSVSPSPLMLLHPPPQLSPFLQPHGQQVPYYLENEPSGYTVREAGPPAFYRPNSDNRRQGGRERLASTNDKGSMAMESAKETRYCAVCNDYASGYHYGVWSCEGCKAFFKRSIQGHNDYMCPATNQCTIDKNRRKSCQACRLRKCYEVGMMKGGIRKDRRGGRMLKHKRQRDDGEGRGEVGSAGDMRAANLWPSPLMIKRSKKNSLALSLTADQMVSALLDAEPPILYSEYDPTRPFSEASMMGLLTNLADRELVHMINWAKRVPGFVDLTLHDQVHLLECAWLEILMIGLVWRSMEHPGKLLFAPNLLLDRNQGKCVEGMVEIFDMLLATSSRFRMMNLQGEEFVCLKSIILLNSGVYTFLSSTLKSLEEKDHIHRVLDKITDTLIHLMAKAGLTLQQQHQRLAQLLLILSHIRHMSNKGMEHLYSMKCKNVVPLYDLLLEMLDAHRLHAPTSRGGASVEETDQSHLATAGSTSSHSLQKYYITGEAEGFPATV
# Outline: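 Quantitative high-throughput screen in VM7Luc4E2 cells: compound plus 0.1 nM E2 (final), 22 h, 37C, 5% CO2; ONE-Glo added, 30 min room temperature, luminescence measured.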
# [4] = qHTS assay to identify small molecule phospholipidosis (PLD) inducers (AID 1259344; active = well fitted curve in the direction sought with a large enough effect; an effect the other way counts as inactive or inconclusive)
# Outline: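 Phospholipidosis is scored by imaging LipidTOX-stained pits in HepG2 cells exposed to compound for 24 h at 37 C; pit counts and integrated intensities per well and per cell serve as outputs.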
# [5] = qHTS assay to identify small molecule HDAC inhibitors (AID 1259364); also: top concentration of the series differs between compounds; nearly all actives have a fitted effect of over 45% in size
# Outline: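 Endogenous HDAC class I/II activity was measured in wild-type HCT-116 cells by HDAC-Glo luminescence after 2 h compound treatment.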
# [6] = qHTS assay to identify small molecule HDAC inhibitors - cell viability counter screen (AID 1259365); also: series mostly up to about 92 µM; nearly all actives have a fitted effect of over 50% in size
# Outline: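 Counter screen in wild-type HCT-116 cells: compounds dissolved in DMSO are pin-transferred onto overnight-plated cells and left 2hr at 37C. ATP-based CellTiter-Glo luminescence then measures viable cells.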
# [7] = qHTS assay to identify small molecule agonists of the sonic hedgehog signaling (Shh) pathway - cell viability counter screen (AID 1259366); also: nearly all actives have a fitted effect of over 50% in size
# Outline: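 Cells are plated at 2,000 per well and left 4hr at 37C, 5% CO2 before compound addition. After 23hr of treatment, CellTiter-Fluor reagent is added for 1hr at 37C and fluorescence is measured.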
# [8] = qHTS assay to identify small molecule antagonists of the sonic hedgehog signaling (Shh) pathway - cell viability counter screen (AID 1259367); also: nearly all actives have a fitted effect of over 55% in size
# Outline: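 Cells: 3T3 Gli1-Luc, 2,000/well, 4 hr pre-incubation. Compounds in DMSO, then conditioned medium. Incubation 24 hr, 37C, 5% CO2. CellTiter-Fluor at 23 hr, 1 hr, fluorescence.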
# [9] = qHTS assay to identify small molecule agonists of the sonic hedgehog signaling (Shh) pathway (AID 1259368; calls by dose curve;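 also: NIH/3T3-derived 3T3Gli1-Luc cells carrying a stable Gli1-driven firefly luciferase reporter; series mostly up to about 92 µM; nearly all actives have a fitted effect of over 15% in size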)
# Outline: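 Luminescent signal was taken as a measure of Gli1-controlled luciferase expression in stably transfected NIH/3T3-derived cells that had been treated for 24 hr with compounds delivered in DMSO.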
# [10] = qHTS assay to identify small molecule antagonists of the sonic hedgehog signaling (Shh) pathway (AID 1259369; calls by dose curve; also: nearly all actives have a fitted effect of over 45% in size)
# Outline: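 Screening used 3T3Gli1-Luc cells at 2,000 per well, compounds delivered in DMSO, and conditioned medium as agonist stimulus; plates incubated 24hr at 37 C and 5% CO2 before a 30min luciferase step.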
# [11] = biological target: Estrogen receptor beta (Homo sapiens) (UniProt Q92731); assay: qHTS assay to identify small molecule agonists of the estrogen receptor beta (ER-beta) signaling pathway (AID 1259377; active = well fitted activation curve with a large enough effect in the signal ratio in the repeat runs, not every such curve was filed as active; the % refers to the signal ratio)
# Chain of Estrogen receptor beta (Homo sapiens) (Q92731 whole entry, looked up, the tested form may be a part): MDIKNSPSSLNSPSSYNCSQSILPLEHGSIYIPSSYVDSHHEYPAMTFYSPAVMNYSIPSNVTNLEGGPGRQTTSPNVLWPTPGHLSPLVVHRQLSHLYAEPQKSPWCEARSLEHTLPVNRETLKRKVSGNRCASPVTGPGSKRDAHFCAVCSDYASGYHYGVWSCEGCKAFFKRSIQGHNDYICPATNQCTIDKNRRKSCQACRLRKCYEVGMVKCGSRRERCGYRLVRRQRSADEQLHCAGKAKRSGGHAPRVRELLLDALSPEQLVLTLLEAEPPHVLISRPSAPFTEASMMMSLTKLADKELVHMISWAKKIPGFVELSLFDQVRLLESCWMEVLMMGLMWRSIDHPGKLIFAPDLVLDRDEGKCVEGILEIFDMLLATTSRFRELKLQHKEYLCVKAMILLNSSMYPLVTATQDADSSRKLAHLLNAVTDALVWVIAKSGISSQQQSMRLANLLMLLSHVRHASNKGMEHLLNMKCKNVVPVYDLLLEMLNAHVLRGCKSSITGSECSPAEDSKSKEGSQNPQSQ
# Outline: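 Agonist mode cell assay in GripTite HEK293T cells expressing an ER-beta fusion that drives beta-lactamase from an Upstream Activator Sequence; 16 hr compound exposure at 37C, then 2 h LiveBLAzer B/G FRET substrate at room temperature, fluorescence read-out.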
# [12] = qHTS assay to identify small molecule agonists of the androgen receptor (AR) signaling pathway in the presence of an antagonist - cell viability counter screen (AID 1259379);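 also: MDA-kb2 human breast cancer cells carrying an MMTV luciferase reporter; series mostly up to about 92 µM; nearly all actives have a fitted effect of over 25% in size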
# Outline: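 In MDA-kb2 cells (human breast carcinoma, MMTV-luciferase), compounds at 15 concentrations plus 3.0uM nilutamide; 16 hr, 37C, 0% CO2; CellTiter-Fluor fluorescence read for viability.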
# [13] = qHTS assay to identify small molecule agonists of the estrogen receptor beta (ER-beta) signaling pathway - cell viability counter screen (AID 1259380); also: nearly all actives have a fitted effect of over 30% in size; also: potency is read from the fitted curve at half-maximal effect
# Outline: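 Viability of ER-beta-UAS-bla HEK293T cells was determined by CellTiter-Glo luminescence following 16 hr treatment with test compounds at 37C.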
# [14] = qHTS assay to identify small molecule antagonists of the estrogen receptor beta (ER-beta) signaling pathway - cell viability counter screen (AID 1259382);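 also: HEK293T cells carrying ER-beta-UAS-bla reporter stimulated with estradiol; series mostly up to about 92 µM; nearly all actives have a fitted effect of over 55% in size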
# Outline: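 Tox21 10K library tested in qHTS format on ER-beta-bla HEK293T cells stimulated with 1nM E2; 16 hr treatment at 37C. Same-well CellTiter-Glo luminescence served as the cell viability measure.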
# [15] = biological target: Estrogen receptor (Homo sapiens) (UniProt P03372); assay: qHTS assay to identify small molecule agonists of the estrogen receptor alpha (ER-alpha) signaling pathway in the presence of an antagonist (AID 1259383; calls by dose curve; also: top concentration of the series differs between compounds; nearly all actives have a fitted effect of over 15% in size)
# Outline: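 In VM7Luc4E2 cells, 4,000 per well, compounds at 15 concentrations were co-incubated 22hr at 37C with 10.0nM final ICI-182,780. Luminescence from the stably transfected 4×ERE-luciferase reporter was recorded 30min after ONE-Glo addition.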
# [16] = biological target: Estrogen receptor beta (Homo sapiens) (UniProt Q92731); assay: qHTS assay to identify small molecule antagonists of the estrogen receptor beta (ER-beta) signaling pathway (AID 1259378; active = well fitted inhibition curve with a large enough effect in the signal ratio in the repeat runs, not every such curve was filed as active; the % refers to the signal ratio)
# Outline: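 Antagonist mode: compounds added to beta-lactamase reporter HEK293T ER-beta-UAS cells stimulated with E2 (1nM final), 16 hr at 37C. LiveBLAzer B/G FRET substrate, 2 hours room temperature, fluorescence read-out.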
# [17] = qHTS assay to identify small molecule agonists or antagonists of the thyroid stimulating hormone receptor (TSHR) signaling pathway - wild type cell line counter screen (AID 1259384; calls by dose curve)
# Outline: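 Counter screen in untransfected Hek293: compounds (15-point titration, triplicate) plus phosphodiesterase inhibitor Ro20-1724 added after 18 h plating; 30 min RT. Intracellular cAMP via competitive d2/cryptate immunoassay, 1 h incubation.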
# [18] = biological target: Thyrotropin receptor (Homo sapiens) (UniProt P16473); assay: qHTS assay to identify small molecule antagonists of the thyroid stimulating hormone receptor (TSHR) signaling pathway (AID 1259385; calls by dose curve; also: nearly all actives have a fitted effect of over 20% in size)
# Chain of Thyrotropin receptor (Homo sapiens) (P16473 whole entry, looked up): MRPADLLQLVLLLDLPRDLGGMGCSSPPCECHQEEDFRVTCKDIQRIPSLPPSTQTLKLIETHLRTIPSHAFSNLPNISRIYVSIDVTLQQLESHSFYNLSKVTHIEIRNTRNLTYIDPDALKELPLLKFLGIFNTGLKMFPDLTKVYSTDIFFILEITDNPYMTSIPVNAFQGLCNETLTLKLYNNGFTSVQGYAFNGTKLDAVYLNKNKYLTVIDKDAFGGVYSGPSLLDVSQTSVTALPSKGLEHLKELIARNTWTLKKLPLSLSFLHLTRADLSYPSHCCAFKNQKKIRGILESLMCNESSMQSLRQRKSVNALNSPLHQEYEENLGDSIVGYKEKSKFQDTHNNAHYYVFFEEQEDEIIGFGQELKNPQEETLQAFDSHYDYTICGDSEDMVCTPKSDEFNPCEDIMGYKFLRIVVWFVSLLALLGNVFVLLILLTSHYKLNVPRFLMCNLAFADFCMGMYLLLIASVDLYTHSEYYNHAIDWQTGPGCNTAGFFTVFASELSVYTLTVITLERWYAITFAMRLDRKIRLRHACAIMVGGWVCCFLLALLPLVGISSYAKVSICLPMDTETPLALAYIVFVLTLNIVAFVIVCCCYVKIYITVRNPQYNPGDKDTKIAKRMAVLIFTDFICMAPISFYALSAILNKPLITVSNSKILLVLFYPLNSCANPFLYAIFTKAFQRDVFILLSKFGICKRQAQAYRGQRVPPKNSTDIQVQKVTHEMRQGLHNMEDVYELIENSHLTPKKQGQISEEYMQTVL
# Outline: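 Antagonist mode: compound-treated TSHR-expressing HEK293 cells were stimulated with 1.5 ng/mL TSH (final) in presence of Ro20-1724 for 30 min at RT. HTRF cAMP detection after 1 h; each compound tested at 15 concentrations, triplicate.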
# [19] = biological target: Androgen receptor (Homo sapiens) (UniProt P10275); assay: qHTS assay to identify small molecule antagonists of the androgen receptor (AR) signaling pathway using the MDA cell line in the presence of 0.5 nM R1881 (AID 1259243); also: nearly all actives have a fitted effect of over 50% in size
# Chain of Androgen receptor (Homo sapiens) (P10275 whole entry, looked up): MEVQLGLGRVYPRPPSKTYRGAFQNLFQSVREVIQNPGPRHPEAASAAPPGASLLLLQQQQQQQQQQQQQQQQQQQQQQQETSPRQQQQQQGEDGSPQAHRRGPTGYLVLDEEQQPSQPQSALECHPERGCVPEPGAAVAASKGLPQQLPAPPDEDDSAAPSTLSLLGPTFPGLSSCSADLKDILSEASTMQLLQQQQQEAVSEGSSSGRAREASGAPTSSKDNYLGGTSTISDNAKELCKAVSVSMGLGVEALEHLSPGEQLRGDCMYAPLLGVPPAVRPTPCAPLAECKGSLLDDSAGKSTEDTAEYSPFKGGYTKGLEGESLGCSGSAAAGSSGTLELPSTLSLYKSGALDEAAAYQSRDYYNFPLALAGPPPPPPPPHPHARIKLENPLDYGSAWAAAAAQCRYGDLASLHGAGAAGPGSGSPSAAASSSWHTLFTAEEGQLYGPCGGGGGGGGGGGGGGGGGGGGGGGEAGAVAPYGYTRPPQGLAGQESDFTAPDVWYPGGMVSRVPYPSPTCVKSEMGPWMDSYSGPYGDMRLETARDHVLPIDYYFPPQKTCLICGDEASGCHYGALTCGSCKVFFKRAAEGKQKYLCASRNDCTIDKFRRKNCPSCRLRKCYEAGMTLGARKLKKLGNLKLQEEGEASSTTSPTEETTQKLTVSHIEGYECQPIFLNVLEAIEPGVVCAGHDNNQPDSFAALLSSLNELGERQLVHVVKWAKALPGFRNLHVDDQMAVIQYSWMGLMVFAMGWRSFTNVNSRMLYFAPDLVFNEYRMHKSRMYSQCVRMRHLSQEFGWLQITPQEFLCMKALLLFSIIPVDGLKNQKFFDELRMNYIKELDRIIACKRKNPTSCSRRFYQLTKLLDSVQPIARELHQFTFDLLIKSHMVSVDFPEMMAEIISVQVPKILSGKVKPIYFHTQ
# Outline: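 Inhibition of R1881 (0.5 nM final) induced reporter signal was measured in human MDA-kb2 cells; note the MMTV promoter also responds to GR. Exposure lasted 16 hr at 37C.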
# [20] = biological target: Androgen receptor (Homo sapiens) (UniProt P10275); assay: qHTS assay to identify small molecule agonists of the androgen receptor (AR) signaling pathway in the presence of an antagonist (AID 1259381; calls by dose curve; also: nearly all actives have a fitted effect of over 15% in size)
# Outline: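 Here, 15-concentration compound series were pin-transferred onto MDA-kb2 MMTV-luciferase cells already dosed with nilutamide (3.0uM final). After 16hr at 37C, ONE-Glo was added and luminescence read 30min later at room temperature.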
Compound,Potency [1],Potency [2],Potency [3],outcome [4],Potency [5],Potency [6],Potency [7],Potency [8],Potency [9],Potency [10],Potency [11],Potency [12],Potency [13],Potency [14],Potency [15],Potency [16],outcome [17],Potency [18],Potency [19],Potency [20]
CN1CC[C@]23c4c5ccc(O)c4O[C@H]2[C@@H](O)CC[C@H]3[C@H]1C5,inactive,inactive,inactive,inactive,inactive,inactive,inactive,inactive,inactive,inactive,inactive,inactive,inactive,inactive,inactive,,,,,
CC(O)CN1CCN(CC(=O)[O-])CCN(CC(=O)[O-])CCN(CC(=O)[O-])CC1.[Gd+3] (stereo not drawn),inactive,inactive,inactive,inactive,inactive,inactive,inactive,inactive,inactive,,inactive,inactive,inactive,inactive,inactive,inactive,inactive,inactive,,
O=S(=O)(Cl)Cl,inactive,inactive,inactive,,inactive,inactive,inactive,inactive,inactive,inactive,inactive,inactive,inactive,inactive,inactive,inactive,inactive,inactive,,
CCOP(=S)(OCC)Oc1ccc(S(C)=O)cc1 (stereo not drawn),inactive,inactive,inactive,,inactive,inactive,inactive,inactive,inactive,inactive,inactive,inactive,inactive,inactive,inactive,inactive,inactive,inactive,,
CC(CC(C(N)=O)(c1ccccc1)c1ccccc1)N(C)C (stereo not drawn),inactive,inactive,,,inactive,inactive,,,inactive,,,inactive,inactive,inactive,,,inactive,inactive,inactive,inactive
O=CC=O,inactive,inactive,inactive,inactive,inactive,inactive,inactive,inactive,inactive,inactive,,inactive,inactive,inactive,inactive,inactive,inactive,inactive,inactive,inactive
COc1cc(C[C@@H](C)N)c(OC)cc1Br,inactive,inactive,inactive,inactive,inactive,inactive,,inactive,inactive,,,inactive,35.3 µM (active),,inactive,,inactive,inactive,,
FC(F)OC(F)(F)C(F)Cl (stereo not drawn),inactive,inactive,,inactive,inactive,inactive,inactive,inactive,inactive,inactive,inactive,inactive,inactive,inactive,,inactive,inactive,inactive,inactive,inactive
